Measured values from PubChem BioAssay AID488890 (Southern Research Specialized Biocontainment Screening …, 2010).
Out of some 320,000 compounds screened, about 1,300 (0.41%) were called active. Roughly 3% stayed inconclusive and do not appear here. The rule behind the calls is not given here. Not all results are given here. Measured potencies and affinities stand elsewhere.

assay: growth inhibition of non-replicating M. tuberculosis (AID 488890); conditions: Mycobacterium tuberculosis non-replicating, at 25 µM, stronger effect = higher value;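 note: plate controls were DMSO cells for no effect and high antibiotic wells for full effect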

| SMILES | inhibition |
| --- | --- |
| N#Cc1c(NCCCO)nc(NCc2ccccc2)c2c1CCN(Cc1ccccc1)C2 | 26.6% |
| O=C(COC(=O)c1ccccn1)NC12CC3CC(CC(C3)C1)C2 | 30.9% |
| O=C(NNC(=O)C12CC3CC(CC(C3)C1)C2)c1ccncc1 | 4.55% |
| C/C(=N\NC(=O)c1ccccn1)C12CC3CC(CC(C3)C1)C2 | 54.4% |
| O=C(OCC(=O)C12CC3CC(CC(C3)C1)C2)c1cnccn1 | 17.7% |
| CC(C)N1CCN(Cc2nc3ccccc3s2)CC1CCO (centres undefined) | 8.77% |
| Cc1cc(C)c2cc(C(=O)Nc3ccc4c(c3)OCO4)[nH]c2c1 | -16.4% |
| CCOC(=O)c1c(NC(=O)C(C)N2CCN(S(=O)(=O)c3cccs3)CC2)sc2c1CCC(C)C2 (centres undefined) | -4.48% |
| COc1ccc(/C=C/C(=O)Oc2ccc(C)cc2)cc1 | 65.3% |
| Cc1ccc(-c2cc(-c3ccc(C)cc3)[n+](C)o2)cc1 | 24.7% |
| CC1Cc2ccccc2N1C(=O)CCS(=O)(=O)c1cccs1 (centres undefined) | 15.3% |
| COc1ccc(CCNC(=O)Cc2ccc(OC)c(OC)c2)cc1OC | 13.8% |
| O=C(OCc1cccc([N+](=O)[O-])c1)c1cnccn1 | 17.7% |
| O=C(OCc1cc([N+](=O)[O-])cc2c1OCOC2)c1ccc2ccccc2n1 | 74.8% |
| COc1ccc(C(C)=O)cc1COC(=O)c1cc2ccccc2cc1O | 2.94% |
| Nc1ccccc1C(=O)OCc1ccc([N+](=O)[O-])cc1 | 3.01% |
| COc1ccc(C(C)=O)cc1COC(=O)c1cc(C)nc2ccccc12 | 7.17% |
| O=C(Cc1ccccc1[N+](=O)[O-])OCc1cccc([N+](=O)[O-])c1 | 34.7% |
| c1ccc(OCCn2cnc3ccccc32)cc1 | 1.01% |
| CSc1ccccc1OCc1cc(C(=O)N(Cc2nccn2C)C(C)C)no1 | -13.1% |
| Cc1ccnc(Nc2nc(-c3sc(C)nc3C)cs2)c1 | 36.1% |
| O=C(NCc1cccnc1)c1cccc(F)c1 | -1.31% |
| CCn1cc(C(=O)OCC(=O)NCc2ccc3c(c2)OCO3)c(=O)c2ccc(C)nc21 | 40.4% |
| CCC(C(=O)Nc1ccc2c(c1)OCCO2)n1nnc2ccccc2c1=O (centres undefined) | 6.85% |
